Source: PubChem BioAssay AID624116 (National Center for Advancing Translational Sciences (NCATS), 2012)
Inconclusive results are not listed. Entries that show only a call come without a potency. The source made the active and inactive calls. The call rests on the fitted dose curve; in most records, active means well fitted activation curve with a large enough effect; inconclusive means small, poorly fitted or top-dose-only effect; inactive means no such curve, though single readings can be large or run the other way.

test: qHTS Assay for Rab9 Promoter Activators: Hit Validation Using Renilla Luciferase Read-Out for Rab9; conditions: Huh7 Rab9 promoter Renilla luciferase reporter, 24 h; series mostly up to 76.9 µM
Procedure, shortened: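 Huh7 cells stably carrying promoter-luciferase reporter, exposed to compound for 24 h at 37 deg C. Luminescence read 10 min after adding luciferase detection reagent at room temperature.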
Potency means the concentration at half of the fitted maximal effect.

SMILES | Potency
CCCOP(=O)(c1ccc(N(C)C)cc1)C(O)c1cccnc1 (stereo not drawn) | inactive
O=C(CCS(=O)(=O)c1ccccc1)Nc1ccc(-c2nc3ccccc3s2)cc1 | inactive
FC(F)(F)c1ccc(Nc2nnnc3ccccc23)cc1 | inactive
COc1ccc(NC(=O)Nc2ccc(Cc3ccncc3)cc2)cc1OC | inactive
Cn1c(SCc2ccccc2)nnc1-c1cnccn1 | inactive
CCCNC(=O)C1CCN(S(=O)(=O)c2ccc3[nH]c(=O)ccc3c2)CC1 | inactive
O=C(Nc1ccc(-c2nc3cccnc3s2)cc1)c1ccc(Cl)nc1 | inactive
Nc1ccc(C(=O)Nc2ccccc2N)cc1 | 16.4 µM (active)
CN(C)C(=O)[C@H]1C[C@H]1[C@@H](O)[C@H](CO)NC(=O)[C@H](COCc1ccccc1)NC(=O)OC(C)(C)C | inactive
O=[N+]([O-])c1cnccc1Nc1ccc(F)cc1 | inactive
CC(C)(C)C(=O)NC(=S)Nc1ccccc1F | inactive
COC(=O)Nc1nc2ccc(Br)cc2s1 | inactive
COC(=O)c1cn(NC(=O)C2CCCCC2)c(=O)c2ccccc12 | inactive
N#C/C(=C\c1ccc[nH]1)C(=O)Nc1ccccc1Cl | 23.2 µM (active)
COC(=O)c1ccccc1NC(=O)c1ccc(-c2ccc(Br)cc2)o1 | inactive
COc1ccc(-c2cc(C(=O)Nc3ccccc3F)on2)cc1 | inactive
COc1ccc(C(=O)OCC(=O)N2CCCC2=O)c(OC)c1 | inactive
CC(=O)Nc1ccc(-c2csc(Nc3ncccn3)n2)cc1 | inactive
Nc1ccccc1C(=O)N/N=C1/C2CN3CCN(C2)CC1(Cc1ccccc1)C3 | inactive

SMILES | Potency
Fc1ccc(-c2nc3nc4ccccc4nc3n2Cc2ccco2)cc1 | inactive
CCCc1cc(C(=O)Nc2ccccc2SC)no1 | inactive
O=CN1CCN(C(=O)c2ccccc2Cl)CC1 | inactive
O=C(NC(=S)Nc1ccc(CN2CCCCC2)cc1)c1cc2ccccc2o1 | inactive
O=C(/C=C/c1ccco1)NCC1OCCc2ccccc21 (stereo not drawn) | inactive
COc1ccc(/C=C\c2onc(C)c2S(=O)(=O)N2CCC(C(=O)NCCC(C)C)CC2)cc1 | inactive
COc1ccc(C(c2nnnn2CCc2ccccc2)N2CCN(C3CCCC3)CC2)cc1 (stereo not drawn) | 13 µM (active)
COc1ccccc1N(C(=O)c1snc(C(N)=O)c1N)C(C(=O)NC1CCCCC1)c1cccc(OC)c1OC (stereo not drawn) | 26 µM (active)
CC(C)CC(=O)N1CCN(c2ccc(NC(=O)c3ccco3)cc2)CC1 | inactive
O=C(Nc1nc2ccc(F)cc2s1)c1ccc(N2CCCC2=O)cc1 | inactive
COc1ccccc1OCCCC(=O)NCc1ccco1 | inactive
COC(=O)CSc1nc2cc3c(cc2cc1C#N)OCO3 | inactive
Cc1nc(-c2ccc(S(=O)(=O)Oc3ccc(Cl)cc3Cl)s2)cs1 | inactive
CCC(=O)Nc1cc(-c2cc3ccccc3oc2=O)ccc1OC | inactive
COc1cccc(C(C(=O)NC2CCCC2)N(CCC(C)C)C(=O)CCC(=O)Nc2cc(C)on2)c1 (stereo not drawn) | inactive
CCOC(=O)c1cc2sccc2n1CC(=O)N1CCCc2ccccc21 | inactive
Cc1ccc(C(=O)c2cn[nH]c2-c2ccccc2O)cc1 | inactive
COC(=O)c1ccccc1S(=O)(=O)NNC(=O)Nc1ccccc1 | inactive
COC(=O)c1ccccc1NC(=O)c1cc(-c2cccs2)on1 | inactive
